{
  "source": "PubChem BioAssay (NCI)",
  "note": "About 83,000 compounds went through this panel and 20% of them were active in at least one assay; those are over-represented in the sample as a whole.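 Step 1: grow cells in 96-well plates. Step 2: add test compound at a single concentration. Step 3: incubate 48 h. Step 4: record percent growth.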 Values without a mark were called inactive. Activity calls are given as the source filed them.",
  "data": [
    {"tested_on": "MOLT-4 leukemia", "test": "NCI-60 one-dose screen, 48 h (100 = growth as untreated, 0 = no growth, -100 = all killed)", "conditions": "10 µM unless noted", "method": "Growth inhibition of the MOLT-4 human tumor cell line is measured as a screen for anti-cancer activity. Cells are grown in 96 well plates and exposed to the test compound for 48 hours. Compounds are tested at a single concentration, which is 10^-5 M for most compounds. The reported endpoint is percent growth (GI% or GIPRCNT), where numbers from 0 - 100% represent growth inhibition, and numbers from -100% - 0 represent cell death. For example, a value of 40 represents 60% growth inhibition. A value of 0 means no net growth occurred over the course of the experiment. A value of -40 indicates 40% of cells at the beginning of the experiment died by the end of the experiment. A value of -100 means all cells are dead at the end of the experiment.\nNCI-60 Human Tumor Cell Lines Screen was performed using the standard one-dose NCI protocol, which is described in more detail at https://dtp.cancer.gov/discovery_development/nci-60/default.htm.\nCompounds with GIPRCNT values below 10 were considered active. Activity score was based on GIPRCNT using the following formula: […]\nScore is 0 for GIPRCNT values of 100 or above, 50 for GIPRCNT values of 0, and 100 for GIPRCNT values of -100.", "values": [
      {"smiles": "COc1ccc(-c2cnc(SCC(=O)Nc3ccc(-c4nc5ccccc5s4)cc3)n2-c2ccc(OC)cc2)cc1", "growth": "105%"},
      {"smiles": "O=C(Oc1ccccc1)C(Br)C(Br)c1ccccc1", "note": "(stereo not given)", "growth": "7.62% (active)"},
      {"smiles": "CCCCCCC(CC#N)(CCC)CCCC", "note": "(stereo not given)", "growth": "97.5%"},
      {"smiles": "NC(=O)c1cc(Br)cc(Br)c1NS(=O)(=O)c1ccccc1", "growth": "123%"},
      {"smiles": "O=C1NC(=O)/C(=C\\c2ccco2)S1", "growth": "111%"},
      {"smiles": "COc1ccc(C(=O)COc2ccc(/C=C3\\Oc4ccc5ccccc5c4C3=O)cc2)cc1", "growth": "50.4%"},
      {"smiles": "COc1ccc2c(c1)c(CC(=O)[Se]C)c(C)n2C(=O)c1ccc(Cl)cc1", "growth": "6.33% (active)"},
      {"smiles": "CCOc1cc(/C=C/C(=O)C(C(=O)/C=C/c2ccc(OC(=O)CNc3nc4ccccc4[nH]3)c(OCC)c2)C(=O)CNc2nc3ccccc3[nH]2)ccc1OC(=O)CNc1nc2ccccc2[nH]1", "growth": "-27.5% (active)"},
      {"smiles": "CC(=O)OCC(=O)[C@@]1(O)CC[C@H]2[C@@H]3CCC4=CC(=O)CC[C@]4(C)[C@@]3(F)[C@@H](O)C[C@@]21C", "growth": "90.2%"},
      {"smiles": "CC(=O)O[C@H]1CC[C@@]2(C)C(=CC[C@@H]3[C@@H]2CC[C@]2(C)C(c4cccnc4)=CC[C@@H]32)C1", "growth": "46%"},
      {"smiles": "c1ccc(-c2oc(-c3ccccc3)c3ccccc23)cc1", "growth": "95.7%"},
      {"smiles": "O=C(CN1CCN(c2ccc(Cl)cc2)CC1)N1CCN(c2nnc(-c3ccccc3)c(-c3ccccc3)n2)CC1", "growth": "-35.1% (active)"},
      {"smiles": "CCCCCN1C(=O)CCC1=O", "growth": "110%"},
      {"smiles": "c1ccc(-c2nc(Nc3nccnn3)c3ccccc3n2)cc1", "growth": "100%"},
      {"smiles": "Cc1ccc(/C=C(/C#N)n2nnc3ncccc32)cc1", "growth": "11.8%"},
      {"smiles": "CC(C)Sc1nc(Cl)c(C#N)c(-c2ccc(F)cc2)n1", "growth": "7.38% (active)"},
      {"smiles": "COc1ccc(C(=O)/C=C/c2ccc(C)cc2)cc1OC", "growth": "52.1%"},
      {"smiles": "Clc1ccc(C2=NN(c3ccc(Cl)cc3)C(c3cccc(Nc4ccnc5cc(Cl)ccc45)c3)C2)cc1", "note": "(stereo not given)", "growth": "56.7%"},
      {"smiles": "CN[C@@H]1C(OC2[C@H](O[C@H]3[C@H](O)[C@@H](O)[C@H](N=C(N)N)[C@@H](O)[C@@H]3N=C(N)N)OC(C)[C@]2(O)CO)OC(CO)C(O)C1O", "note": "(stereo not given in full)", "growth": "92.7%"},
      {"smiles": "CN(C)CCCNc1nn2c(=O)c3ccccc3nc2c2ccccc12", "growth": "-19.6% (active)"},
      {"smiles": "O=C(NCCCl)NCCN1c2nc3ccccc3cc2Sc2cc3ccccc3nc21", "growth": "-9.47% (active)"},
      {"smiles": "NC(=N\\N=C/Cc1ccccc1)/C(N)=N\\N=C\\Cc1ccccc1", "growth": "100%"},
      {"smiles": "CCOc1cc(/C=C/C(=O)C(C(=O)/C=C/c2ccc(OC(=O)CNc3nnc(C)s3)c(OCC)c2)C(=O)CNc2nnc(C)s2)ccc1OC(=O)CNc1nnc(C)s1", "growth": "-34.3% (active)"},
      {"smiles": "O=c1ccn(C2CC=C(CO)O2)c(=O)[nH]1", "note": "(stereo not given)", "growth": "101%"},
      {"smiles": "O=c1[nH]c(N2CCC(Cc3ccccc3)CC2)nc2sc3c(c12)CCCC3", "growth": "100%"},
      {"smiles": "CCC(C)C1NC(=O)C(CCNCS(=O)(=O)O)NC(=O)C(NC(=O)C(CCNCS(=O)(=O)O)NC(=O)C(NC(=O)C(CCNCS(=O)(=O)O)NC(=O)CCCCC(C)C)C(C)O)CCNC(=O)C(C(C)O)NC(=O)C(CCNCS(=O)(=O)O)NC(=O)C(CCNCS(=O)(=O)O)NC(=O)C(C(C)CC)NC1=O", "note": "(stereo not given)", "growth": "66.4%"},
      {"smiles": "COC(=O)[C@H](Cc1cn(C)cn1)NC(=O)[C@H](C)NC(=O)Nc1cc(C(F)(F)F)cc(C(F)(F)F)c1", "growth": "-27.4% [100 µM] (active)"},
      {"smiles": "O=C(N/N=C/c1cccc(O)c1O)c1ccccc1", "growth": "9.39% (active)"},
      {"smiles": "COc1ccc(-c2c3c(N)nc(-c4ccncc4)nc3nc3c2c(C)nn3-c2ccccc2)cc1", "growth": "51.2%"},
      {"smiles": "O=c1[nH]c(SCc2ccccc2)nc2nc(Nc3ccc(NC(=S)Nc4ccccc4)cc3)nc(-c3ccc(O)cc3O)c12", "growth": "93%"},
      {"smiles": "COc1ccccc1NC(=O)c1sc2nc3c(cc2c1N)C(=O)CCC3", "growth": "89.6%"},
      {"smiles": "Cc1ccc(-c2csc(N)n2)cc1", "growth": "90.3%"},
      {"smiles": "COc1cc(/C=C/C(=O)C(C(=O)/C=C/c2ccc(OC(=O)CCNc3nnc(C)s3)c(OC)c2)C(=O)CCNc2nnc(C)s2)ccc1OC(=O)CCNc1nnc(C)s1", "growth": "-27.9% (active)"},
      {"smiles": "CCOc1cc(/C=C/C(=O)CC(=O)/C=C/c2ccc(OC(=O)CNc3nc4ccc(OC)cc4s3)c(OCC)c2)ccc1OC(=O)CNc1nc2ccc(OC)cc2s1", "growth": "4.13% (active)"},
      {"smiles": "CC(C)CNc1nc(N=[N+]=[N-])nc(NCC(C)C)n1", "growth": "34.4% [100 µM]"},
      {"smiles": "COc1cnc2c(c1)C(=O)c1c-2n(CCCNC(C)C)c(=O)c2cc(F)ccc12", "growth": "-22.9% (active)"},
      {"smiles": "O=C(Nc1cccc(Cl)c1)Nc1cccc(Cl)c1", "growth": "51.6%"},
      {"smiles": "COc1ccc(C2=NN(C=O)C(c3cccc(Nc4ccnc5cc(Cl)ccc45)c3)C2)cc1", "note": "(stereo not given)", "growth": "9.88% (active)"},
      {"smiles": "Cc1sc2nc(NCCc3cccs3)[nH]c(=O)c2c1C", "growth": "75.3%"},
      {"smiles": "O=C(COc1ccc(/C=C2\\Cc3ccccc3C2=O)cc1)c1ccc(Cl)cc1", "growth": "95.9%"}
    ]}
  ]
}
